Measurements published in PubChem BioAssay AID1159580 (chemical genetic matrix, 2015).
“And” between values parts separate entries of the source, which are not always exact repeats. Equal entries are not always repeated. The whole screen tested about 5,500 compounds, of which about 2,000 (36%) were called active. About 18% were inconclusive and are not listed. The list shows a part of the results. Values without a mark were called inactive. Rule as the data show it: active = normalized growth mostly below about 0.91 (no sharp cut-off); inconclusive = no clear call, values can overlap the other calls; inactive = mostly above about 0.92.

Test: chemical genetic growth profiling, strain panel (AID 1159580);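 also: tested at 20 µM; growth read once vehicle control cultures reached saturation at 30 °C; 1 = growth at the plate median or of vehicle wells; lower values mean less growth of the strain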
Conditions: S. cerevisiae deletion strains, growth OD

With `CN(C)C(=S)SSC(=S)N(C)C` the normalized growth (locus YAL013W, strain DEP1, active compounds read low) was 0.0581 (active), the normalized growth (locus YAL021C, strain ccr4, active compounds read low) was 0.0666 (active) and the normalized growth (locus YAL026C, strain drs2, active compounds read low) was 0.0601 (active). For the same compound, the normalized growth (locus YAL030W, strain snc1, active compounds read low) was 0.0553 (active), the normalized growth (locus YBL061C, strain skt5, active compounds read low) was 0.0618 (active) and the normalized growth (locus YBR009C, strain hhf1, active compounds read low) was 0.0687 (active). The normalized growth (locus YBR021W, strain FUR4, active compounds read low) was 0.0817 (active), the normalized growth (locus YBR023C, strain chs3, active compounds read low) was 0.061 (active) and the normalized growth (locus YBR171W, strain sec66, active compounds read low) was 0.074 (active). The normalized growth (locus YBR229C, strain ROT2, active compounds read low) was 0.048 (active), the normalized growth (locus YBR231C, strain swc5, active compounds read low) was 0.0647 (active) and the normalized growth (locus YBR279W, strain paf1, active compounds read low) was 0.0589 (active). The normalized growth (locus YCL011C, strain gbp2, active compounds read low) was 0.0557 (active), the normalized growth (locus YCL016C, strain dcc1, active compounds read low) was 0.0628 (active) and the normalized growth (locus YCL029C, strain bik1, active compounds read low) was 0.0606 (active). For the same compound, the normalized growth (locus YCL061C, strain MRC1, active compounds read low) was 0.0642 (active), the normalized growth (locus YCL069W, strain vba3, active compounds read low) was 0.0641 (active) and the normalized growth (locus YCR088W, strain abp1, active compounds read low) was 0.0578 (active). The normalized growth (locus YDL005C, strain med2, active compounds read low) was 0.0735 (active), the normalized growth (locus YDL035C, strain GPR1, active compounds read low) was 0.0496 (active) and the normalized growth (locus YDL040C, strain nat1, active compounds read low) was 0.0566 (active). For the same compound, the normalized growth (locus YDL074C, strain BRE1, active compounds read low) was 0.08 (active), the normalized growth (locus YDL101C, strain DUN1, active compounds read low) was 0.0541 (active) and the normalized growth (locus YDL134C, strain PPH21, active compounds read low) was 0.048 (active). The normalized growth (locus YDL185W, strain tfp1, active compounds read low) was 0.967, the normalized growth (locus YDL192W, strain arf1, active compounds read low) was 0.0606 (active) and the normalized growth (locus YDR001C, strain nth1, active compounds read low) was 0.0555 (active). The normalized growth (locus YDR069C, strain doa4, active compounds read low) was 0.0622 (active), the normalized growth (locus YDR101C, strain arx1, active compounds read low) was 0.0568 (active) and the normalized growth (locus YDR137W, strain rgp1, active compounds read low) was 0.0857 (active). For the same compound, the normalized growth (locus YDR150W, strain NUM1, active compounds read low) was 0.0561 (active), the normalized growth (locus YDR159W, strain sac3, active compounds read low) was 0.0951 (active) and the normalized growth (locus YDR162C, strain NBP2, active compounds read low) was 0.0528 (active). The normalized growth (locus YDR195W, strain ref2) was 0.147 (active), the normalized growth (locus YDR297W, strain sur2, active compounds read low) was 0.0586 (active) and the normalized growth (locus YDR318W, strain mcm21, active compounds read low) was 0.0615 (active). The normalized growth (locus YDR334W, strain swr1, active compounds read low) was 0.0607 (active), the normalized growth (locus YDR335W, strain msn5, active compounds read low) was 0.0573 (active) and the normalized growth (locus YDR388W, active compounds read low) was 0.0573 (active). For the same compound, the normalized growth (locus YDR392W, strain spt3, active compounds read low) was 0.0953 (active), the normalized growth (locus YDR502C, strain sam2, active compounds read low) was 0.0603 (active) and the normalized growth (locus YEL003W, strain gim4, active compounds read low) was 0.0529 (active). The normalized growth (locus YEL037C, strain rad23, active compounds read low) was 0.0561 (active), the normalized growth (locus YEL061C, strain CIN8 (second series), active compounds read low) was 0.06 (active) and the normalized growth (locus YEL061C, strain CIN8, active compounds read low) was 0.0482 (active). For the same compound, the normalized growth (locus YER015W, strain faa2, active compounds read low) was 0.0644 (active), the normalized growth (locus YER016W, strain bim1, active compounds read low) was 0.0587 (active) and the normalized growth (locus YER110C, active compounds read low) was 0.0744 (active). For the same compound, the normalized growth (locus YER111C, strain swi4, active compounds read low) was 0.0843 (active), the normalized growth (locus YER155C, strain BEM2 (second series), active compounds read low) was 0.0839 (active) and the normalized growth (locus YER155C, strain BEM2, active compounds read low) was 0.0634 (active). For the same compound, the normalized growth (locus YER167W, strain BCK2, active compounds read low) was 0.0494 (active), the normalized growth (locus YFR010W, strain ubp6, active compounds read low) was 0.067 (active) and the normalized growth (locus YGL078C, strain dbp3, active compounds read low) was 0.0559 (active). For the same compound, the normalized growth (locus YGL086W, strain mad1, active compounds read low) was 0.0545 (active), the normalized growth (locus YGL167C, strain pmr1, active compounds read low) was 0.0722 (active) and the normalized growth (locus YGL173C, strain kem1, active compounds read low) was 0.0644 (active). For the same compound, the normalized growth (locus YGL227W, strain vid30, active compounds read low) was 0.0589 (active), the normalized growth (locus YGL240W, strain doc1, active compounds read low) was 0.0761 (active) and the normalized growth (locus YGL248W, strain PDE1, active compounds read low) was 0.0464 (active). For the same compound, the normalized growth (locus YGL253W, strain hxk2, active compounds read low) was 0.0521 (active), the normalized growth (locus YGR078C, strain PAC10, active compounds read low) was 0.0501 (active) and the normalized growth (locus YGR135W, strain pre9, active compounds read low) was 0.0684 (active). For the same compound, the normalized growth (locus YGR229C, strain SMI1, active compounds read low) was 0.0575 (active), the normalized growth (locus YGR252W, strain gcn5, active compounds read low) was 0.158 (active) and the normalized growth (locus YHR013C, strain ard1, active compounds read low) was 0.107 (active). The normalized growth (locus YHR027C, strain rpn1, active compounds read low) was 0.0609 (active), the normalized growth (locus YHR030C, strain SLT2, active compounds read low) was 0.0503 (active) and 0.115 (active) and the normalized growth (locus YHR079C, strain IRE1 (second series), active compounds read low) was 0.0559 (active). The normalized growth (locus YHR079C, strain IRE1, active compounds read low) was 0.109 (active), the normalized growth (locus YHR094C, strain hxt1, active compounds read low) was 0.0581 (active) and the normalized growth (locus YHR129C, strain ARP1, active compounds read low) was 0.0536 (active). For the same compound, the normalized growth (locus YHR142W, strain chs7, active compounds read low) was 0.0711 (active), the normalized growth (locus YHR200W, strain rpn10, active compounds read low) was 0.0592 (active) and the normalized growth (locus YIL066C, strain RNR3, active compounds read low) was 0.0523 (active). For the same compound, the normalized growth (locus YIL073C, strain SPO22, active compounds read low) was 0.0945 (active), the normalized growth (locus YIL125W, strain kgd1, active compounds read low) was 0.0556 (active) and the normalized growth (locus YIR030C, strain dcg1, active compounds read low) was 0.0579 (active). The normalized growth (locus YJL092W, strain hpr5, active compounds read low) was 0.0561 (active), the normalized growth (locus YJL095W, strain BCK1 (second series), active compounds read low) was 0.057 (active) and the normalized growth (locus YJL095W, strain BCK1, active compounds read low) was 0.049 (active) and 0.102 (active). The normalized growth (locus YJL115W, strain asf1, active compounds read low) was 0.0685 (active), the normalized growth (locus YJL129C, strain trk1, active compounds read low) was 0.0884 (active) and the normalized growth (locus YJL134W, strain LCB3, active compounds read low) was 0.0489 (active). For the same compound, the normalized growth (locus YJL154C, strain vps35, active compounds read low) was 0.0623 (active), the normalized growth (locus YJL164C, strain tpk1, active compounds read low) was 0.0632 (active) and the normalized growth (locus YJL166W, strain qcr8, active compounds read low) was 0.0627 (active). For the same compound, the normalized growth (locus YJL168C, strain set2, active compounds read low) was 0.0598 (active), the normalized growth (locus YJL187C, strain SWE1 (second series), active compounds read low) was 0.0476 (active) and the normalized growth (locus YJL187C, strain SWE1, active compounds read low) was 0.0566 (active). The normalized growth (locus YJR043C, strain POL32, active compounds read low) was 0.0614 (active) and the normalized growth (locus YJR066W, strain TOR1, active compounds read low) was 0.00175 (active).
